# Data from publication PMC4336329 (PLoS ONE, 2015).
# About 14,000 (4.5%) of roughly 310,000 compounds showed an effect of 50% or more. Effects have a minus sign here. The list comes from a sample in which strong results are over-represented; it also holds similar structures and randomly drawn compounds.
# Molecular target: human ether-à-go-go-related gene (hERG) potassium channel (human, UniProt Q12809)
# Experiment: primary screen, population patch clamp on CHO cells stably expressing hERG; higher = less effect of the substance
# 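Note: peak tail current of the secondary pulse compared with the same well before compound.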
# Chain of human ether-à-go-go-related gene (hERG) potassium channel (Q12809 whole entry, looked up): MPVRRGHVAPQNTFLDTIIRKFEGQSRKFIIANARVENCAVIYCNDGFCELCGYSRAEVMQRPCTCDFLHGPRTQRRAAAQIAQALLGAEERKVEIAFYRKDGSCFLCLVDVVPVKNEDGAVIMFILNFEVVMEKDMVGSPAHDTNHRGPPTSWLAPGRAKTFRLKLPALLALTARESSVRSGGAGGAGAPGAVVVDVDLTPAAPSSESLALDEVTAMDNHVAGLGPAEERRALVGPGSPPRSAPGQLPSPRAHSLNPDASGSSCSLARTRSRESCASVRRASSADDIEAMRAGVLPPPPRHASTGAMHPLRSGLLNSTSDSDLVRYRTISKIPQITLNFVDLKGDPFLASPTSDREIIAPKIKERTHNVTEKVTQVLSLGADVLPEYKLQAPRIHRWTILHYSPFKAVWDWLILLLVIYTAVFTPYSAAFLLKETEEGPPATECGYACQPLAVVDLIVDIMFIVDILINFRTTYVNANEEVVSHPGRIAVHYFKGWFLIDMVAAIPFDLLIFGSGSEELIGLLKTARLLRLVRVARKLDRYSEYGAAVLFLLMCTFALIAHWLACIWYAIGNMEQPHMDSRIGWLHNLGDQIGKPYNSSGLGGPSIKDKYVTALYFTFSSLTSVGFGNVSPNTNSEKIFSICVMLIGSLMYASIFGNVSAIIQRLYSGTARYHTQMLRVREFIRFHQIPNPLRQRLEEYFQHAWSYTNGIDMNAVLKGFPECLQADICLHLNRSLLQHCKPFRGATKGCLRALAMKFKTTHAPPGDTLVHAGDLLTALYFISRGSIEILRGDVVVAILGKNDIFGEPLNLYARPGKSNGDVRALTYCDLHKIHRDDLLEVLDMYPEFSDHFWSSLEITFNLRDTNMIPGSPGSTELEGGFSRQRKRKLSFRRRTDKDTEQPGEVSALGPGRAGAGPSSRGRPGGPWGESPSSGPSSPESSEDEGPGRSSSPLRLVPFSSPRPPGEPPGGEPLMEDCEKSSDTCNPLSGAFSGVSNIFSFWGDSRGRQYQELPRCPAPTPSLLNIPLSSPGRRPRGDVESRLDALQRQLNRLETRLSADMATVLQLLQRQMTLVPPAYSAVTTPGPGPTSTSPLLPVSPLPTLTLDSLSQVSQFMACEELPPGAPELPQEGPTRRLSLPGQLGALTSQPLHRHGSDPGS
row,SMILES,"hERG current change (%, negative = inhibition) at 10uM [%]"
1,COc1cccc(C(=O)N2CCN(Cc3cccc(F)c3)CC2)c1.O=C(O)C(=O)O,-7.48
2,O=C1CC2(CCN(C(=O)c3ccccc3[N+](=O)[O-])CC2)Oc2ccccc21,-62
3,O=C(Nc1ccc(OC(F)(F)F)cc1)N1CCN(c2ccnc3cc(Cl)ccc23)CC1,-72.1
4,CC(C)(Oc1ccc(Cl)cc1)C(=O)NCCCn1ccnc1,-21.2
5,Fc1ccccc1C1c2[nH]c3ccccc3c2CCN1CCCn1cccn1 (stereo not shown),-46.4
6,Cc1ccc(Nc2cnn(C34CC5CC(CC(CC(=O)O)(C5)C3)C4)c(=O)c2Cl)cc1,12
7,O=C(/C=C/c1ccc(Br)cc1)NCCCn1ccnc1,-57
8,CCn1c2ccccc2c2cc(/C=N/n3cnnc3)ccc21,-13.4
9,COc1ccc(-c2cc(C)no2)cc1S(=O)(=O)NCCCN(C)Cc1ccccc1,-29.9
10,COc1cccc(CNS(=O)(=O)c2c(C(=O)N3CCCCC3)c(C)n(C)c2C)c1,9.63
11,ON1C2CCCCC2N(O)C1c1ccccc1F (stereo not shown),16.7
12,COc1cc(S(=O)(=O)N2CCN(C(=O)c3ccco3)CC2)c(OC)cc1C,6.03
13,CC1CCC(NC(=O)CNC(=O)c2cccs2)CC1 (stereo not shown),7.33
14,Nc1ccc(C(=O)Oc2ccc([N+](=O)[O-])cc2)cc1,10.9
15,Cc1c(CC(=O)N2CCN(C(=O)C3COc4ccccc4O3)CC2)c(=O)oc2cc(O)c(Cl)cc12 (stereo not shown),-52.4
16,S=C(NCCc1ccccc1)Nc1ccc(Br)cn1,3.98
17,COc1ccc(NC(=O)COC(=O)[C@@H]2CCCN2S(=O)(=O)c2ccccc2F)c(OC)c1,-18.2
18,CCc1ccc(-n2c(=O)c3ccc(C(=O)NCCc4ccccc4)cc3n(CC(N)=O)c2=O)cc1,14.6
19,COc1cccc(C(=O)NCC2CCCN2S(=O)(=O)c2ccccc2)c1 (stereo not shown),2.72
20,C[C@]12CCC(OC(=O)CCC(=O)O)CC1=CCC1C2CC[C@]2(C)C(=O)CCC12 (stereo partly shown),11.5
21,COc1ccc(S(=O)(=O)N2CCOC2CNC(=O)C(=O)NCCCN2CCOCC2)cc1OC (stereo not shown),8.41
22,Cc1ccc(S(=O)(=O)CCC(=O)NCc2ccc(Cl)cc2)cc1,-3.96

row,SMILES,"hERG current change (%, negative = inhibition) at 10uM [%]"
1,CCCC12CN3CCN(CC(C3)/C1=N\NC(=O)c1ccccc1N)C2,-4.19
2,CCCCC(=O)Nc1cc(C)c2c(=O)oc3ccccc3c2n1,4.39
3,Cc1ccc(CNC(=O)C2CCC(=O)N(CCc3ccccc3)C2)s1 (stereo not shown),-25.7
4,CCC(=O)Nc1cc(-c2nn(C)c(=O)c3ccccc23)ccc1OC,-11.4
5,NC(=O)c1cn(C2CCCCC2)c2ccccc2c1=O,-65.2
6,CCOC(=O)c1c(O)c2ccccc2oc1=O,-18.7
7,COc1ccc(CCN2CC(C(=O)NCCCn3nc(C)cc3C)CCC2=O)cc1 (stereo not shown),-23.3
8,COc1ccccc1N1CCN(C(=O)COc2ccc(Cl)cc2)CC1,-68.5
9,Cc1nnc(SCC(=O)NC2CC2)n1CCc1ccccc1,13
10,Cc1ccc(C2CC2C(=O)NNC(=S)Nc2cccc(Cl)c2)cc1 (stereo not shown),-4.44
11,CC(=O)N(C)C1=C(O)c2ccccc2C(=O)C1=O,22.3
12,Cc1onc(-c2c(F)cccc2Cl)c1C(=O)N(C)C1CCCCC1,2.65
13,CCCn1c(N)c(C(=O)COC(=O)c2c(C)noc2C)c(=O)n(C)c1=O,-21
14,Cc1nn(Cc2nnc(SCC(=O)Nc3cccc(C(F)(F)F)c3)n2C)c(C)c1[N+](=O)[O-],-57.7
15,CCOc1cc(/C=N/N=C(N)N)ccc1OCc1ccc(Cl)cc1,-19.9
16,CN(C)CCCN(Cc1ccccc1)C(=S)Nc1ccc(F)c(Cl)c1,-24.3
17,Cc1ccc(-c2noc(CCC(=O)NCCN3CCN(Cc4ccccc4)CC3)n2)cc1,-49
18,CC(C)CCNC(=O)C1CCCN(S(=O)(=O)c2ccc(-n3cnnn3)cc2)C1 (stereo not shown),22.5
19,Cc1ccc(NC(=O)CN(C)C(=O)COC(=O)COc2ccc(C#N)cc2)cc1,-24.2
20,O=C(Nc1cc2c3c(c1)CC(=O)N3CCC2)c1ccccc1F,0.297
21,COc1ccc(NC(=S)N2c3ccccc3CC2C)cc1OC (stereo not shown),-5.96
22,O=C(N/C(=C\c1ccc(F)cc1)C(=O)N1CCCCCC1)c1ccccc1,-11.6

row,SMILES,"hERG current change (%, negative = inhibition) at 10uM [%]"
1,COc1cc2c(cc1NC(=O)CSc1nnc(COc3ccc(Cl)cc3)n1C)oc1ccccc12,6.05
2,Cc1ccc(S(=O)(=O)N(CC(O)CN2CCCCC2)c2cccc([N+](=O)[O-])c2)cc1 (stereo not shown),-78.8
3,CN(C)S(=O)(=O)c1ccc(F)c(C(=O)Nc2ccccc2C(=O)NC2CC2)c1,-38.7
4,COc1cc2c(cc1NC(=O)CN1C(=O)NC3(CCc4ccccc43)C1=O)oc1ccccc12 (stereo not shown),7.1
5,CCCCC(=O)N1CCN(c2nc3ccc(Br)cc3s2)CC1,-69.4
6,COc1cccc(-c2nn(-c3ccc(F)cc3)cc2C(=O)NCC2CCCO2)c1 (stereo not shown),-49.7
7,O=S(=O)(Cc1cc(NCc2ccccc2)nc(-c2ccncc2)n1)c1ccccc1,20.3
8,O=C(CCN1C(=O)C2C3C=CC(C3)C2C1=O)N1CCN(c2ccccc2Cl)CC1 (stereo not shown),-57.2
9,COCCNCCCOc1ccc(Cl)cc1Br.O=C(O)C(=O)O,-42
10,CC(Sc1nc(N)cc(=O)[nH]1)C(=O)NC1CCCCC1 (stereo not shown),-4
11,COc1cccc2c1-c1c(C(=O)O)cccc1C2=O,15.7
12,COc1ccc(NC(=S)N(CCCN2CCCC2)Cc2cccs2)cc1,-48
13,Cc1nc(NNC(=O)c2ccc(Cl)cc2Cl)cc(-c2ccccc2)n1,6.97
14,Nc1nc(CSc2ccccn2)nc(Nc2ccccc2)n1,1.81
15,Br.CCCN1CCc2cc(O)cc3c2[C@H]1Cc1ccc(O)c(O)c1-3.O,-57.8
16,O=C1CC2(CCCCC2)Oc2ccc(OCC(=O)N3CCOCC3)cc21,3.3
17,CCOC(=O)C1CCN(C(=O)CCc2c(C)nc3cc(-c4ccccc4)nn3c2C)CC1,-78.5
18,O=C1NCC(O)=C1C=NC12CC3CC(CC(C3)C1)C2 [4246017],12.6
19,O=C(CCc1nnc2ccc(NCc3ccccc3)nn12)NC1CCCC1,11.1
20,O=C(c1ccc2c(c1)OCCCO2)N1CCCCC1,11.7
21,CCCn1c(N)c(N(CCOC)C(=O)c2ccc([N+](=O)[O-])c(C)c2)c(=O)[nH]c1=O,35.8
22,CCOc1cc(N2CCOCC2)c(OCC)cc1NC(=O)CN1C(=O)NC2(CCCCC2)C1=O,-69.7

row,SMILES,"hERG current change (%, negative = inhibition) at 10uM [%]"
1,Cc1cc(C(F)(F)F)nn1Cc1ccc(C(=O)NCc2ccco2)o1,5.14
2,Cc1ccc(CC(=O)O/N=C(\N)Cc2ccc([N+](=O)[O-])cc2)cc1,0.827
3,CCn1cc(CN2CCC(n3nccc3NC(=O)c3cccc(F)c3)CC2)c(C)n1,-2.72
4,Cc1sc2nc(C3CC3)nc(N3CCN(C(=O)c4ccccc4F)CC3)c2c1C.Cl,-37.6
5,Cn1c(=O)c2c(nc(N/N=C/c3ccncc3)n2Cc2ccccc2)n(C)c1=O,-28.8
6,Nc1c(NCc2ccccc2)c(=O)c1=O,-6.37
7,CC1CN(CCOc2ccc(Cl)c(Cl)c2)CC(C)O1.O=C(O)C(=O)O (stereo not shown),-5.18
8,COc1cc(C2C(C(=O)c3ccc(C)o3)=C(O)C(=O)N2Cc2cccnc2)ccc1O (stereo not shown),10.9
9,C/C(=N\NS(=O)(=O)c1ccc(C)c([N+](=O)[O-])c1)c1cc2ccccc2o1,-9.98
10,CCOc1cc(CNC2CCCC2)cc(Cl)c1OCc1ccccc1.Cl,-10.3
11,CC1=NN(C(=O)c2cccc(Cn3nc(C)c([N+](=O)[O-])c3C)c2)C(O)(C(F)(F)F)C1 (stereo not shown),0.484
12,O=C(CCc1nc2ccccc2c(=O)[nH]1)NC1CCN(Cc2ccccc2)CC1,-0.782
13,O=S(=O)(c1cccs1)N1CCN(Cc2nc3ccccc3s2)CC1,-27.8
14,COc1cc(Nc2c3c(nc4ccccc24)CCCC3)cc(OC)c1OC,-65.9
15,CCOc1ccccc1-c1noc(CCC(=O)Nc2cccnc2)n1,9.94
16,O=C(c1ccco1)N1CCN(Cc2cccc(C(F)(F)F)c2)CC1,-5.15
17,CCC(c1nc2ccccc2c(=O)n1CCCn1ccnc1)N1C(=O)c2ccccc2C1=O (stereo not shown),-38.8
18,O=C(c1ccc(C(F)(F)F)cc1)c1c[nH]c(C(=O)NCCCn2ccnc2)c1,-70.4
19,C/C(=N\NC(=O)c1cc(O)cc(O)c1)c1ccc(NC(=O)Cc2ccccc2)cc1,14.2
